# Reference: ChEMBL document CHEMBL1961873, “Compounds: GSK PKIS; Assays: Nanosyn kinase panel” (2012)
# Tested on: Tyrosine-protein kinase ABL1 (Homo sapiens), P00519 [Y253F]
# Conditions: at 0.1 µM
row,SMILES,inhibition
1,Nc1ccc(C#Cc2cncnc2Nc2ccc(OCc3cccc(F)c3)c(Cl)c2)cc1,1.89%
2,O=S(=O)(CCOCc1ccc(-c2ccc3ncnc(Nc4ccc(OCc5cccc(F)c5)c(Cl)c4)c3c2)o1)c1ccccc1,1.1%
3,Nc1nccc(C#Cc2cncnc2Nc2ccc(OCc3cccc(F)c3)c(Cl)c2)n1,3.75%
4,ON=C1CCc2cc(-c3nc(C4CCNCC4)[nH]c3-c3ccncc3)ccc21,0.98%
5,Cc1cc(O)cc(C)c1/C=C/c1cncc(C(=O)N(C)C)c1,2.53%
6,CCn1c(-c2nonc2N)nc2c(C#CC(C)(C)O)nc(OCCNC)cc21,1.69%
7,Cc1cc(-c2ccccn2)cc(C)c1/C=C/c1cncc(-c2nn[nH]n2)c1,0.95%
8,NS(=O)(=O)c1ccc(-c2cc3ccncc3cc2OCc2ccccc2)cc1,5.3%
9,CS(=O)(=O)Nc1cccc(-c2ccc3c(NC(=O)C4CC4)n[nH]c3c2)c1,1.55%
10,O=C(Nc1ccc(Oc2ccc3[nH]c(NC(=O)c4ccco4)nc3c2)cc1)Nc1cc(C(F)(F)F)ccc1F,38%
11,COc1ccc2ncnc(Nc3ccc(OCc4ccccc4)cc3)c2c1,2.03%
12,COC(=O)c1cncc(/C=C/c2c(C)cc(O)cc2C)c1,13.9%
13,Cc1ccc(C(=O)NC2CC2)cc1-c1ccc2[nH]ncc2c1,-1.37%
14,COc1cc2ncnc(Nc3ccc4c(cnn4Cc4ccccc4)c3)c2cc1OC,2.86%
15,Cc1ccc2c(c1)/C(=N/Nc1ccc(S(N)(=O)=O)cc1)C(=O)N2,-0.42%
16,CN(C)CCCn1c(-c2nonc2N)nc2cnccc21,2.05%
17,CCCN1CCCC(c2ccc(Nc3nc(Nc4cc(F)ccc4C(N)=O)c4cc[nH]c4n3)c(OC)c2)C1 (stereo unspecified),4.98%

row,SMILES,inhibition
1,Cc1ccc(NC(=O)CC2CC2)cc1-c1ccc(C(=O)NCC2CC2)cc1,5.1%
2,Cc1ccc(Nc2ccnc(Nc3cccc(C(N)=O)c3)n2)cc1O,80.4%
3,CN(c1ccc(NC(=O)Nc2ccc(OC(F)(F)F)cc2)cc1)c1ccnc(Nc2cccc(S(N)(=O)=O)c2)n1,39.2%
4,CS(=O)(=O)CCNCc1nc(-c2ccc3ncnc(Nc4ccc(OCc5cccc(C(F)(F)F)c5)cc4)c3c2)cs1,1.32%
5,Cc1nc(-c2ccccc2)n2nc(NCCCN3CCOCC3)ncc12,1.75%
6,CN(C)C(=O)O[C@H]1CN[C@H](C#Cc2cc3ncnc(Nc4ccc(OCc5cccc(F)c5)c(Cl)c4)c3s2)C1,4.89%
7,NC(=O)c1sc(-n2cnc3ccccc32)cc1OCc1ccccc1Br,2.98%
8,COc1cc(/C=N/Nc2ncnc3c2cnn3C(C)C)ccc1O,37%
9,Cc1ccc2c(-c3ccnc(Nc4cccc(C(F)(F)F)c4)n3)c(-c3ccccc3)nn2n1,12.2%
10,CC(C)c1ccc2c(c1)NC(=O)/C2=N/Nc1ccc(S(N)(=O)=O)cc1,4.59%
11,NS(=O)(=O)c1ccc(NC=C2C(=O)Nc3ccc4ncsc4c32)cc1,10.6%
12,CN(C)c1cc2c(Nc3ccc4c(cnn4Cc4ccccc4)c3)ncnc2cn1,1.19%
13,Oc1cccc(-c2nc(-c3ccccc3)[nH]c2-c2ccncc2)c1,11.9%
14,CCn1c(-c2nonc2N)nc2ccc(F)cc21,2.99%
15,CN1CCN(C(=O)c2ccc(NC(=O)Nc3ccc(N(C)c4ccnc(Nc5ccc(CS(C)(=O)=O)cc5)n4)cc3)cc2)CC1,8.21%
16,Nc1nccc(-c2c(-c3ccc(F)cc3)nn3cc(C(F)(F)F)ccc23)n1,1.01%

# Tested on: Tyrosine-protein kinase ABL1 (Homo sapiens), P00519 [Y253F]
# Conditions: at 1 µM
row,SMILES,inhibition
1,Nc1ccc(C#Cc2cncnc2Nc2ccc(OCc3cccc(F)c3)c(Cl)c2)cc1,2.12%
2,O=S(=O)(CCOCc1ccc(-c2ccc3ncnc(Nc4ccc(OCc5cccc(F)c5)c(Cl)c4)c3c2)o1)c1ccccc1,1.05%
3,Nc1nccc(C#Cc2cncnc2Nc2ccc(OCc3cccc(F)c3)c(Cl)c2)n1,2.69%
4,ON=C1CCc2cc(-c3nc(C4CCNCC4)[nH]c3-c3ccncc3)ccc21,1.65%
5,Cc1cc(O)cc(C)c1/C=C/c1cncc(C(=O)N(C)C)c1,14.2%
6,CCn1c(-c2nonc2N)nc2c(C#CC(C)(C)O)nc(OCCNC)cc21,4.64%
7,Cc1cc(-c2ccccn2)cc(C)c1/C=C/c1cncc(-c2nn[nH]n2)c1,5.04%
8,NS(=O)(=O)c1ccc(-c2cc3ccncc3cc2OCc2ccccc2)cc1,3.98%
9,CS(=O)(=O)Nc1cccc(-c2ccc3c(NC(=O)C4CC4)n[nH]c3c2)c1,11.8%
10,O=C(Nc1ccc(Oc2ccc3[nH]c(NC(=O)c4ccco4)nc3c2)cc1)Nc1cc(C(F)(F)F)ccc1F,84%
11,COc1ccc2ncnc(Nc3ccc(OCc4ccccc4)cc3)c2c1,1.02%
12,COC(=O)c1cncc(/C=C/c2c(C)cc(O)cc2C)c1,60.9%
13,Cc1ccc(C(=O)NC2CC2)cc1-c1ccc2[nH]ncc2c1,0.48%
14,COc1cc2ncnc(Nc3ccc4c(cnn4Cc4ccccc4)c3)c2cc1OC,4.15%
15,Cc1ccc2c(c1)/C(=N/Nc1ccc(S(N)(=O)=O)cc1)C(=O)N2,7.64%
16,CN(C)CCCn1c(-c2nonc2N)nc2cnccc21,4.68%
17,CCCN1CCCC(c2ccc(Nc3nc(Nc4cc(F)ccc4C(N)=O)c4cc[nH]c4n3)c(OC)c2)C1 (stereo unspecified),9.67%

row,SMILES,inhibition
1,Cc1ccc(NC(=O)CC2CC2)cc1-c1ccc(C(=O)NCC2CC2)cc1,5.33%
2,Cc1ccc(Nc2ccnc(Nc3cccc(C(N)=O)c3)n2)cc1O,94.1%
3,CN(c1ccc(NC(=O)Nc2ccc(OC(F)(F)F)cc2)cc1)c1ccnc(Nc2cccc(S(N)(=O)=O)c2)n1,81.5%
4,CS(=O)(=O)CCNCc1nc(-c2ccc3ncnc(Nc4ccc(OCc5cccc(C(F)(F)F)c5)cc4)c3c2)cs1,0.85%
5,Cc1nc(-c2ccccc2)n2nc(NCCCN3CCOCC3)ncc12,3.67%
6,CN(C)C(=O)O[C@H]1CN[C@H](C#Cc2cc3ncnc(Nc4ccc(OCc5cccc(F)c5)c(Cl)c4)c3s2)C1,4.19%
7,NC(=O)c1sc(-n2cnc3ccccc32)cc1OCc1ccccc1Br,5.62%
8,COc1cc(/C=N/Nc2ncnc3c2cnn3C(C)C)ccc1O,82.2%
9,Cc1ccc2c(-c3ccnc(Nc4cccc(C(F)(F)F)c4)n3)c(-c3ccccc3)nn2n1,53.3%
10,CC(C)c1ccc2c(c1)NC(=O)/C2=N/Nc1ccc(S(N)(=O)=O)cc1,28.8%
11,NS(=O)(=O)c1ccc(NC=C2C(=O)Nc3ccc4ncsc4c32)cc1,48.7%
12,CN(C)c1cc2c(Nc3ccc4c(cnn4Cc4ccccc4)c3)ncnc2cn1,3.05%
13,Oc1cccc(-c2nc(-c3ccccc3)[nH]c2-c2ccncc2)c1,44.9%
14,CCn1c(-c2nonc2N)nc2ccc(F)cc21,6.49%
15,CN1CCN(C(=O)c2ccc(NC(=O)Nc3ccc(N(C)c4ccnc(Nc5ccc(CS(C)(=O)=O)cc5)n4)cc3)cc2)CC1,48.1%
16,Nc1nccc(-c2c(-c3ccc(F)cc3)nn3cc(C(F)(F)F)ccc23)n1,-0.43%
